Results filed as inconclusive are left out. A call without a number means that no potency is given here. The source made the active and inactive calls. Calls follow the shape of the dose curve; as a rule, active = well fitted inhibition curve with a large enough effect; inconclusive = small, poorly fitted or top-dose-only effect; inactive = no such curve, though single readings can be large or run the other way.
Assay: S16 Schwann cell PMP22 intronic element firefly luciferase assay (AID 624032); also: nearly all actives have a fitted effect of over 30% in size
Conditions: S16 rat Schwann cells, PMP22 element FLuc, 24 h; series mostly up to 57.5 µM
Outline: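 Rat S16 Schwann cells stably carrying a PMP22 intronic element-driven Fluc reporter were seeded overnight, then exposed to compounds for 24 h at 37 °C. Luminescence was normalized to PTC124 (positive control) and DMSO (0% activity).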
Potency is read from the fitted curve at half-maximal effect.

For `O=C(CCNNC(=O)c1ccncc1)NCc1ccccc1`, which Potency is on record?
The Potency was “inactive”.

With `NS(=O)(=O)c1cc2c(cc1Cl)NC(C1CC3C=CC1C3)NS2(=O)=O` (stereo not drawn) as the compound, how does the Potency read?
Its Potency is “inactive”.

For `NC(=O)c1ncn([C@@H]2O[C@H](CO)[C@@H](O)[C@H]2O)c1O`, which Potency is on record?
The Potency was “inactive”.

For `CCN1CCC[C@H]1CNC(=O)c1c(O)c(Cl)cc(Cl)c1OC`, which Potency is on record?
The Potency was “inactive”.

Which Potency does the source give for `Cc1nnc(SCC2=C(C(=O)O)N3C(=O)[C@@H](NC(=O)Cn4cnnn4)[C@H]3SC2)s1` here?
The Potency was “inactive”.

For `NC(N)=N/N=C/c1c(Cl)cccc1Cl`, which Potency is on record?
The Potency was “inactive”.

For `O=C(O)CN(CCOCCOCCN(CC(=O)O)CC(=O)O)CC(=O)O`, which Potency is on record?
The Potency was “inactive”.

Which Potency does the source give for `CCN1CCc2nc(N)oc2CC1` here?
The Potency was “inactive”.

For `Cc1ccc(Cl)c(Nc2ccccc2C(=O)O)c1Cl`, which Potency is on record?
The Potency was “inactive”.

Which Potency does the source give for `CN/C(=C\[N+](=O)[O-])NCCSCc1ccc(CN(C)C)o1` here?
Its Potency is “inactive”.

Which Potency does the source give for `CSc1ccc(C(=O)c2[nH]c(=O)[nH]c2C)cc1` here?
Its Potency is “inactive”.

Which Potency does the source give for `CNCCC(Oc1ccccc1OC)c1ccccc1` (stereo not drawn) here?
Its Potency is “inactive”.

Which Potency does the source give for `C=CCc1ccccc1OCC(O)CNC(C)C` (stereo not drawn) here?
The Potency was “inactive”.

For `Cc1nc2ccccn2c(=O)c1CCN1CCC(C(=O)c2ccc(F)cc2)CC1`, which Potency is on record?
The Potency was “inactive”.

Which Potency does the source give for `Cc1ccc(=O)n(-c2ccccc2)c1` here?
Its Potency is “inactive”.

For `C[n+]1cc2c3c(ccc2c2ccc4cc5c(cc4c21)OCO5)OCO3`, which Potency is on record?
Its Potency is 8.09 µM (active).

Which Potency does the source give for `CC[N+](C)(C)c1cccc(O)c1` here?
Its Potency is “inactive”.

For `COc1ccc(CCN(C)CCCC(C#N)(c2cc(OC)c(OC)c(OC)c2)C(C)C)cc1OC` (stereo not drawn), which Potency is on record?
The Potency was “inactive”.

With `O=C(O)CP(=O)(O)O` as the compound, how does the Potency read?
The Potency was “inactive”.

For `OCCN1CCN(CCCN2c3ccccc3C=Cc3ccccc32)CC1`, which Potency is on record?
The Potency was 36.1 µM (active).

With `CC(=O)Oc1cc(C(C)C)c(OCCN(C)C)cc1C` as the compound, how does the Potency read?
The Potency was “inactive”.

With `CC(C)NNC(=O)c1ccncc1` as the compound, how does the Potency read?
The Potency was “inactive”.

For `CN1CCN(C2=Nc3ccccc3Oc3ccc(Cl)cc32)CC1`, which Potency is on record?
Its Potency is “inactive”.

With `CCN(CC)CCOCCOC(=O)C1(c2ccccc2)CCCC1` as the compound, how does the Potency read?
Its Potency is “inactive”.

With `CCCN1C[C@H](CSC)C[C@@H]2c3cccc4[nH]cc(c34)C[C@H]21` as the compound, how does the Potency read?
The Potency was “inactive”.

Which Potency does the source give for `CCN(CC)CCCN(c1ccccc1)C1Cc2ccccc2C1` here?
Its Potency is 16.1 µM (active).

Which Potency does the source give for `NCCCNCCSP(=O)(O)O` here?
The Potency was “inactive”.

With `CNC1(C)C2CCC(C2)C1(C)C` (stereo not drawn) as the compound, how does the Potency read?
Its Potency is “inactive”.

With `CCO/C([O-])=N/c1c[n+](N2CCOCC2)no1` as the compound, how does the Potency read?
Its Potency is “inactive”.

Which Potency does the source give for `CCn1cc(C(=O)O)c(=O)c2cc3c(cc21)OCO3` here?
The Potency was “inactive”.

For `CCCOc1ccccc1-c1nc2n[nH]nc2c(=O)[nH]1`, which Potency is on record?
The Potency was “inactive”.

With `Brc1c(NC2=NCCN2)ccc2nccnc12` as the compound, how does the Potency read?
The Potency was “inactive”.

Which Potency does the source give for `Cc1cc(C)c(/C=C2\C(=O)Nc3ccccc32)[nH]1` here?
Its Potency is “inactive”.
